Assay outcomes (PubChem)
Sampled rows, rich in hits. Any-hit rate of the full collection: about 12%.
G9a block: G9a (human) methyltransferase inhibition; G9a H3K9 monomethylation, AlphaScreen, 2 h; 350,000 compounds, 8.8% hits; Potency, µM (highest dose often 102 µM), for the others: at the highest dose activity, negative = inhibition, usual class: inhibitors; further: on the % scale 0 is the no-effect control and ±100 the full control effect; nearly all actives have a fitted effect of over 75% in size
Target sequence (Q96KQ7 913-1193 limits assumed): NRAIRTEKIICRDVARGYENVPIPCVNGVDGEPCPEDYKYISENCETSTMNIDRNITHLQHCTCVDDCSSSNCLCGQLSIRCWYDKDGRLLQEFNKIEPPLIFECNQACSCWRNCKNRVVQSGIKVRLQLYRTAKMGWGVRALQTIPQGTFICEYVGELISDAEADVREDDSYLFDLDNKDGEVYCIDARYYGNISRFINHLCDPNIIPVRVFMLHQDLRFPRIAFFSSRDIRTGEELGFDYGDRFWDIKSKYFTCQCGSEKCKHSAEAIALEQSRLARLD
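Compounds were preincubated with 20 nM G9a for 15 min, after which biotinylated H3K9 peptide (500 nM) and SAM (20 uM) started a 2 h room-temperature reaction. Monomethylated product was quantified by antibody-based AlphaScreen chemiluminescence.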
BAZ2B block: inhibitors of human BAZ2B bromodomain; Q9UIF8; AlphaScreen BAZ2B-H3K14Ac peptide displacement; Potency, µM (highest dose often 114 µM), for inactives: top-dose activity change, negative = inhibition, most hits filed as inhibitors; AID 504333; 360,000 compounds, 4.4% hits; further: on the % scale 0 is the no-effect control and ±100 the full control effect; nearly all actives have a fitted effect of over 60% in size
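BAZ2B (50 nM) with biotin-H3(5-23)K14Ac peptide (50 nM) in PBS pH 7.4, 0.01% Tween-20, preformed 30 min, then compound 30 min at room temperature; top concentration 110uM. AlphaScreen streptavidin donor/nickel chelate acceptor beads (10 ug/mL final), 20 min dark, signal read.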
JMJD2A Tudor: JMJD2A Tudor domain (human) inhibition | O75164 | AlphaScreen JMJD2A-Tudor / H3K4me3 peptide binding | Potency, µM (doses to about 114 µM), without a hit: at the highest dose activity change, negative = inhibition, actives largely listed as inhibitors | 390,000 compounds, 4.4% hits; further: on the % scale 0 is the no-effect control and ±100 the full control effect; nearly all actives have a fitted effect of over 50% in size
Sfp inh: inhibitors of Bacillus subtilis Sfp phosphopantetheinyl transferase; Q9F4F7; Biochemical Sfp PPTase activity, qHTS; 310,000 compounds, 3.5% hits; Potency, µM, without a hit: largest response in the series, negative = inhibition, usual class: inhibitors;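 further: the enzyme is Sfp with the accession as filed and its product quenches rhodamine fluorescence; 0% = enzyme reaction without inhibitor and -100% = no enzyme wells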
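Reaction rates are the 30-min fluorescence difference (ex 525, em 598 nm) in wells containing 15 nM Sfp, 5 uM rhodamine-CoA and 12.5 uM BHQ-2-YbbR at pH 7.6 with 10 mM MgCl2.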
HP1b chromo inh: HP1-beta chromodomain-methylated histone interaction inhibition | P83916 | AlphaScreen HP1-beta / biotin-H3K9me3 peptide binding | Potency, µM (titrated, usually from 114 µM), for inactives: at the highest dose activity change, negative = inhibition, usual class: inhibitors | 390,000 compounds, 0.56% hits | AID 540317; further: nearly all actives have a fitted effect of over 70% in size
Target sequence (P83916 whole entry, looked up): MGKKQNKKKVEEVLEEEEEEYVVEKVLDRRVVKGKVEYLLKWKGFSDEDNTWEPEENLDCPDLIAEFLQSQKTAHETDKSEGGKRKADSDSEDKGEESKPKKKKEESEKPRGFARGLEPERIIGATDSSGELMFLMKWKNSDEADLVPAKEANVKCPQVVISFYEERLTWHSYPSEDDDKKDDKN
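Compound inhibition of the preformed complex between 50 nM HP1-beta and 50 nM biotinylated H3K9me3 peptide was read by AlphaScreen. Buffer was PBS pH 7.4 with 0.01% Tween-20. Incubations ran 30 min at room temperature, with 10 ug/mL donor/acceptor beads.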
Starred values were filed as active, the others as inactive; ? = inconclusive; . = no result shown; [ ] = another dose, or the depositor's remark. The call rests on the fitted dose curve; in most records, active means well fitted curve in the direction sought with a large enough effect; inconclusive means small, poorly fitted or top-dose-only effect, or another doubt; inactive means no such curve, though single readings can be large; an effect the other way counts as inactive or inconclusive. Potency means the concentration at half of the fitted maximal effect.

SMILES	G9a block	BAZ2B block	JMJD2A Tudor	Sfp inh	HP1b chromo inh
COc1ccc(-n2nc3c(c2NC(=O)COc2cccc(OC)c2)CS(=O)(=O)C3)cc1	18µM*	?	?	50µM*	-19%
CC(=O)Nc1ccc(-c2csc(NCc3ccco3)n2)cc1	10µM*	-33%	?	15%	-28%
COc1ccccc1NC(=S)Nc1cccc2cnccc12	25µM*	2%	-28%	45µM*	-23%
O=C1CS/C(=N/N=C2C3CC4CC(C3)CC2C4)N1	-12%	2%	0%	24%	31%
O=C(Cn1c(=O)c2cccn2c2cccnc21)NCc1ccccc1F	4%[59 µM]	-3%	-20%	.	15%
O=C(COC(=O)c1cccc(F)c1)Nc1cccnc1Cl	8%	.	0%	15%	-11%
Cc1ccc(C(=O)NCCCNc2ccccc2[N+](=O)[O-])cc1	56µM*	?	89µM*	9%	1%
O=C(NC1CCCc2ccccc21)c1cccnc1 (centres undefined)	8%	-5%	-13%	9%	30%
Cc1nnc(SCC(=O)Nc2ccccc2NC(=O)CSc2nnc(C)s2)s1	-1%[59 µM]	-4%	-2%	17%	7%
CCOC(=O)c1c(-c2ccc(C)cc2)csc1NC(=O)c1nc(SCC)ncc1Cl	-6%[59 µM]	-10%	-13%	.	16%
Cc1ccc2cccc(SCC(=O)NCC#N)c2n1	9%[59 µM]	-14%	?	1%	26%
O=S1(=O)C2CC3C=CC2(CN1Cc1cccc(F)c1)O3 (centres undefined)	.	.	3%	8%	44%
CNC(=O)[C@@]1(C)C=C[C@@H](Cc2ccccc2)N1C(=O)OC	79µM*	-16%	-24%	2%	0%
COc1ccc(N2CCN(C(=O)c3oc4ccccc4c3NC(=O)CCc3cc(OC)no3)CC2)cc1	35µM*	?	45µM*	1%	-21%
Cc1occc1-c1nnc(SCc2nnc(-c3ccc(Cl)cc3)o2)n1C	79µM*	-21%	-35%[11.4 µM]	-29%	?
S=c1[nH]nc(-c2ccc(Br)cc2)n1-c1ccc2c(c1)OCCO2	1.6µM*	?	71µM*	40µM*	9%
Cc1ccc(OCCSc2nc3ccccc3n2CC(=O)N2CCOCC2)c(C)c1	-39%[59 µM]	?	-20%	.	28%
Cc1cccc(C)c1NC(=O)CC12CCCN1CCC2	2%[12.7 µM]	.	.	23%	.
CCC1=NN(S(=O)(=O)c2ccc(C)cc2)C(O)(C(F)(F)F)C1 (centres undefined)	40µM*	-11%	5%	16%	51%
Cc1ccc(C(=O)N/C(=C\c2cccs2)C(=O)N2CCN(C)CC2)cc1C	71µM*	-2%	-8%	9%	18%
O=C(CC1OCC2CCCN2C1=O)Nc1ccc([N+](=O)[O-])cc1 (centres undefined)	8.9µM*	2%	-7%	0%	37%
Fc1ccc(NCc2cn3ccccc3n2)cc1	-37%[59 µM]	50µM*	-34%	-11%	16%
COc1ccc(N2CCN(C(=O)c3ccc4c(c3)N(Cc3ccc(F)cc3)C(=O)c3ccccc3S4=O)CC2)cc1 (centres undefined)	?	-39%	?	.	7%
CCOC(=O)CC(NC(=O)c1cc2cccc(OC)c2oc1=O)c1cccc([N+](=O)[O-])c1 (centres undefined)	32µM*	2%	?	50µM*	-7%
CN(C(=O)Cc1noc2ccccc12)c1ccccc1	-1%	-1%	7%	-9%	13%
SMILES	G9a block	BAZ2B block	JMJD2A Tudor	Sfp inh	HP1b chromo inh
C=CCNCCCOc1ccc(Cl)cc1Br	?	-34%	10µM*	-7%	4%
CCn1cc(C(=O)OCC(=O)Nc2cccc(Cl)c2C)c(=O)c2ccc(C)nc21	-45%[59 µM]	2%	-13%	.	10%
Cc1cc(C(=O)COC(=O)/C=C/c2cccc(F)c2)c(C)n1C	?	7%	-7%	-3%	-21%
O=C(NCc1n[nH]c(=S)n1-c1ccc(Cl)c(Cl)c1)c1ccco1	8%[12.7 µM]	-8%	50µM*	-12%	18%
[N-]=[N+]=NC1CC(CO)OC1n1ccc(=O)[nH]c1=O (centres undefined)	19%	-1%	-15%	19%	21%
Cc1ccc(NC(=O)/C(C#N)=C(\N)C(Cl)(Cl)Cl)nc1	?	56µM*	-8%[57.1 µM]	-9%	16%
